According to PubChem BioAssay AID518 (Sanford-Burnham Center for Chemical Genomics, 2006):
In all, about 64,000 compounds went through this assay and about 55 (0.09%) were called active. The rule behind the calls is not given here. Not all results are given here.

Each compound was assayed against Alkaline phosphatase, tissue-nonspecific isozyme (Homo sapiens) (UniProt P05186) (assay: inhibition of tissue-nonspecific alkaline phosphatase – biochemical, luminescent (AID 518;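 note: plate controls were vehicle for no effect and reference inhibitor for full effect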)). Conditions: purified TNAP enzyme, luminescent substrate readout; at 20 µM; hits give high values.
Alkaline phosphatase, tissue-nonspecific isozyme (Homo sapiens), sequence (P05186 whole entry, looked up): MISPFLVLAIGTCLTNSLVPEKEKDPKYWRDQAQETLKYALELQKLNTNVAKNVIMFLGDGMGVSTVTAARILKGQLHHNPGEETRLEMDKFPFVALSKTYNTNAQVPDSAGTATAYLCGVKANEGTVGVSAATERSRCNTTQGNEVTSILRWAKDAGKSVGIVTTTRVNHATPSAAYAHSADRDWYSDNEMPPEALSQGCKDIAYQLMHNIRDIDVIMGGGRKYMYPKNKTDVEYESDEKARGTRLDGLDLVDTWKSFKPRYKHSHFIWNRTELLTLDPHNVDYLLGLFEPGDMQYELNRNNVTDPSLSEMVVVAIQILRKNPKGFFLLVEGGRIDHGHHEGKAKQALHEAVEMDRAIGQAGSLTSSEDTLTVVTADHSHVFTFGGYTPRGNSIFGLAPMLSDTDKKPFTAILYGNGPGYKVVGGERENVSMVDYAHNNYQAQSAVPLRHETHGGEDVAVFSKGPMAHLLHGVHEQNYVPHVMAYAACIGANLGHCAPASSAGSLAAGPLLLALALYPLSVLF

inhibition, inactive:
CCN1C(=O)OC2(CCCCC2)C1(C)O (stereo not drawn) 13%
O=C(NCCN1CCOCC1)c1cc2ccccc2o1 9.4%
Cc1cc2c(c(Sc3ccccc3)n1)C(=O)OC2 7.5%
O=C(N1CCOCC1)N1CCN(CC(O)COc2ccc3ccccc3c2)CC1 (stereo not drawn) 16.3%
Cn1c2ccccc2c2nnc(SCN3C(=O)c4ccccc4C3=O)nc21 8.4%
Cc1cc(C(=O)OCC(=O)Nc2nc(-c3ccccc3)cs2)c(C)o1 1.4%
O=c1c2ccccc2nc2n1CCCS2 4.5%
COc1cc2[nH]c3c(N4CCN(c5ccc(Cl)cc5)CC4)ncnc3c2cc1OC 5.3%
O=C(CCC(=O)c1ccc(F)cc1)OC1CCOC1=O (stereo not drawn) 6.6%
COc1ccccc1N1CCN(C(=O)CSc2ccc3c(C)cc(C)nc3n2)CC1 10.2%
Oc1ccccc1Oc1ncc(Br)c(N2CCOCC2)n1 -1.3%
COc1ccccc1-c1nc(SCC(=O)O)n[nH]1 4.7%
C/C(N)=C(/C#N)C(=O)CSc1ncnc2ccccc12 5.5%
Cc1nc2sc(C(c3cccc(F)c3)N3CCCC(C)C3)c(O)n2n1 (stereo not drawn) 5.8%
COc1ccc(OC)c2c1CCC2=O 8.1%
CN(CCCNC(=O)C1CCC(=O)N1Cc1ccc(F)cc1)c1ccccc1 (stereo not drawn) 1.1%
Cc1cc(C(=O)NCCN2CCN(c3cccc(Cl)c3)CC2)n(-c2ccccc2)n1 10.8%
CCc1c(C)[nH]c2ccc(C)cc2c1=O 7.8%
CCCCn1c(NCCN(C)C)nc2c1c(=O)[nH]c(=O)n2C -1%
O=C(CSc1oc(-c2ccccc2)nc1S(=O)(=O)c1ccc(F)cc1)NCC1CCCO1 (stereo not drawn) 1.7%
O=C(COc1ccc(S(=O)(=O)N2CCOCC2)cc1)Nc1ccc2c(c1)OCCO2 -6.1%
C=CCN1C(=O)C(O)(CC(=O)c2ccccc2)c2ccccc21 (stereo not drawn) 7.7%
CN(C)c1oc(-c2ccc(OCc3ccc(Cl)cc3)cc2)nc1C#N 5.2%
O=C(c1ccc(CNS(=O)(=O)c2cccc(C(F)(F)F)c2)cc1)N1CCOCC1 19.5%
CCn1cnc2sc(C(=O)N3CCN(Cc4ccc5c(c4)OCO5)CC3)c(C)c2c1=O 0.3%
c1ccc(N2CCN(C3CCSC3)CC2)cc1 (stereo not drawn) 13.5%
COCCNc1ncnc2nc[nH]c12 8.7%
CCOCCCNC(=O)C(c1ccc(C)cc1)N1CCOCC1 (stereo not drawn) -1%
CS(=O)(=O)N(CC(=O)NCc1ccc2c(c1)OCO2)c1ccc(Cl)cc1 6.8%
CCOc1ccc(CNc2ccc3c(c2)ncn3C)cc1 16.9%
Cc1nccn1CCC(=O)O 5.3%
CCc1ccccc1N1C(=O)C2CC(C)=C(C)CC2C1=O (stereo not drawn) 5.3%
Cc1cc(C(=O)NC(C)c2ccncc2)cs1 (stereo not drawn) 3.5%
Cc1ccc(S(=O)(=O)Cn2nnnc2C(c2ccc(F)cc2)N2CCCCC2)cc1 (stereo not drawn) 3.5%
CCCCCC(=O)N1CCN(CCN=CC2=C(O)CC(c3ccco3)CC2=O)CC1 (stereo not drawn) 8%
O=C(NCCN1CCOCC1)C1CCN(c2nc3ccccc3o2)CC1 7.3%
CCCc1ccc(S(=O)(=O)NCCc2ccncc2)cc1 10.5%
CCc1ccc2[nH]c(=O)c(C(c3nnnn3CC3CCCO3)N3CCCc4ccccc43)cc2c1 (stereo not drawn) 19.5%
COc1cc(C2C3CN(C)CC=C3C(C#N)=C(N)C2(C#N)C#N)ccc1OC(C)C (stereo not drawn) -0.1%
CC1c2nc3ccccc3n2C(CC(=O)NCc2ccccn2)C(=O)N1Cc1ccccc1 (stereo not drawn) 12.3%
Cc1onc(-c2c(F)cccc2Cl)c1C(=O)Nc1cccc2nsnc12 13.1%
COc1cc(C)nc(OCCNC(=O)COc2ccc(Cl)cc2Cl)n1 13.3%
COc1ccc(CNS(=O)(=O)c2ccc(C3CNC(=O)C3)cc2)cc1 (stereo not drawn) 8.2%
O=C(CSc1nnc2scc(-c3ccccc3)n12)N1CCCc2ccccc21 5.3%
C=CCOc1ccccc1C1C2=C(CC(C)(C)CC2=O)Nc2c1c(=O)n(C)c(=O)n2C (stereo not drawn) 4.4%
COC(=O)N(C)CCCC1(C)C(=O)N(C)c2ccc(O)cc21 (stereo not drawn) 8.6%
c1ccc(CSc2nncn2-c2ccccn2)cc1 17.8%
Cc1ccnc(NS(=O)(=O)c2cccs2)c1 14.5%
CCCc1noc2c1C(c1ccoc1)C(C#N)=C(N)N2 (stereo not drawn) 15.5%
CCN(CC)CCCN1C(=O)C(=O)/C(=C(/O)c2ccc3c(c2)OCCO3)C1c1ccc(C)o1 (stereo not drawn) 6.3%
c1ccc(CCc2nn3c(Cn4cnc5ccccc54)nnc3s2)cc1 10.8%
CCn1c2ccccc2c2nnc(SCC(=O)c3ccccc3)nc21 14.3%
CC(C)(CNS(=O)(=O)c1ccc(F)cc1)CNS(=O)(=O)c1ccc(F)cc1 10.8%
COc1ccc(CN(Cc2cc3cc4c(cc3[nH]c2=O)OCO4)C(=O)NC2CCCCC2)cc1 6.8%
O=C(NCc1ccco1)C(c1ccco1)N(CCc1ccccc1)C(=O)Cn1nnc2ccccc21 (stereo not drawn) 12.6%
Cc1ccc(N2C(=O)C3C(C2=O)C(C(=O)c2ccc(Cl)cc2)N2CCCC32)cc1 (stereo not drawn) 12%
CCOC(=O)c1cccnc1SCC(=O)N(C)c1ccccc1 -1.1%
O=C(Nc1c(Cl)cc(Cl)cc1C(=O)NCC1CCCO1)c1ccco1 (stereo not drawn) 5.4%
COC(=O)c1nc(NC(=O)C(C)C)n[nH]1 5.3%
COc1ccc2c(=O)c3c(=O)n(Cc4ccco4)c(-c4ccc(C)cc4)nc3oc2c1 9.7%
Cc1ccc(OCCn2c(=O)cnc3ccccc32)cc1 3.3%
CC1CCN(S(=O)(=O)c2cccc(C(=O)Nc3ccccn3)c2)CC1 24.3%
CCN1C(=O)C(Cc2nc3ccccc3c(=O)n2C)c2ccccc21 (stereo not drawn) 10.6%
